Most compounds without a hit are left out; they make up all but 1.2% or so of the library.
ABHD5-PLIN5 inh = inhibitors of human ABHD5-perilipin-5 interaction; Split G. princeps luciferase complementation, luminescence, 4 h; inhibition, % at 4 µM; actives 0.78% (n = 360,000); AID 602281;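 active means inhibition above the mean inhibition across every tested compound plus 3 SD, cut at about 22% in these data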;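 further: 0% = DMSO only wells and the 100% control is not disclosed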
Target sequence (Q00G26 whole entry, looked up): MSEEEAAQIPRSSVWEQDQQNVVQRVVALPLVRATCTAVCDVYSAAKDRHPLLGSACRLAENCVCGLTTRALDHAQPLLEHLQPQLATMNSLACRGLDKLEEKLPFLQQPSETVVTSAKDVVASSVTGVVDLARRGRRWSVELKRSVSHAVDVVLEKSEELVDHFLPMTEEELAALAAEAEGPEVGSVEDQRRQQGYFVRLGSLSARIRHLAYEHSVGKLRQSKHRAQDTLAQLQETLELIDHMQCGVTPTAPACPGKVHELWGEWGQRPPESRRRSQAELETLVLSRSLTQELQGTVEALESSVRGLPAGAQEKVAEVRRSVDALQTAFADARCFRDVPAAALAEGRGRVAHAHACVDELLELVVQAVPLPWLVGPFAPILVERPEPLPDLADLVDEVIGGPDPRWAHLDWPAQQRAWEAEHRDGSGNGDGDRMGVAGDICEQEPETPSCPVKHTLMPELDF
Target sequence (Q8WTS1 whole entry, looked up): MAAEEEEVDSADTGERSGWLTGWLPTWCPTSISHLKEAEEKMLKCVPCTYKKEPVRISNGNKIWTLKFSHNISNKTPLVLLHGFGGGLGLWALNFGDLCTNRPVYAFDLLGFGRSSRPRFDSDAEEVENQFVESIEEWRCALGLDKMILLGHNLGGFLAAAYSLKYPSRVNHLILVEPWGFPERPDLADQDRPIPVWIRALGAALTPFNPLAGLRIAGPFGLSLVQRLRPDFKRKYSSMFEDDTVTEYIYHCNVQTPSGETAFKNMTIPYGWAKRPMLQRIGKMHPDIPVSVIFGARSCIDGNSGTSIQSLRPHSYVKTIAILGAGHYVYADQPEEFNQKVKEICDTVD
TLR9-MyD88 inh = inhibitors of human TLR9-MyD88 binding. inhibition, % at 4.98 µM. CHO BLA complementation TLR9-MyD88, CCF4 FRET ratio. Q9NR96+Q99836. actives 0.21% (n = 340,000);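 active means inhibition above the mean over all tested compounds plus 3 SD, cut at about 21% in these data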;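 further: 0% = DMSO only wells and 100% = clavulanate BLA inhibitor control wells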
NOD2 RIPK2 PPI = inhibitors of human NOD2-RIPK2 interaction. CHO BLA complementation NOD2-RIPK2, CCF4 ratio. inhibition, % at 4.98 µM. actives 0.38% (n = 360,000). O43353; in the data active means inhibition above about 21%;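 further: 0% = vehicle only and 100% = reference blocker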
TLR4-MyD88 BLA = blocks binding of human TLR4 to MyD88; O00206+Q99836; actives 0.18% (n = 200,000); AID 861; inhibition, % at 8.4 µM; HeLa CL3-4 TLR4/MyD88 BLA complementation, FRET ratio; in the data active means inhibition above about 25%;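 further: 0% = vehicle and 100% = reference inhibitor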
ABHD5-PLIN5 conf = confirmation of human ABHD5-PLIN5 interaction inhibitors; shares compounds with ABHD5-PLIN5 inh; biochemical ABHD5-PLIN5 interaction, luminescence; AID 651612; actives 67% (n = 2,200); inhibition, % at 4 µM; in the data active means inhibition above about 23%;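 further: 0% = DMSO vehicle wells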
HNF4 split-luc = active in HNF4 split-luciferase counter-screen for ABHD5-PLIN5 inhibitors; shares compounds with ABHD5-PLIN5 inh; HNF4 dimerization, luminescence, biochemical; inhibition, % at 4 µM; actives 77% (n = 2,200); AID 651674;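 active means mean inhibition across replicate wells exceeding the computed hit threshold, cut at about 13% in these data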;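 further: light from luciferase halves that rejoin when HNF4 fusion proteins dimerize; 0% = DMSO only wells and the 100% control is not given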
The depositor's hits bear a star; x = no result shown; ! = not confirmed by another sample.

SMILES | ABHD5-PLIN5 inh | TLR9-MyD88 inh | NOD2 RIPK2 PPI | TLR4-MyD88 BLA | ABHD5-PLIN5 conf | HNF4 split-luc
O=C(NC(Cc1ccc(O)cc1)C(=O)N=Nc1c(O)[nH]c2ccccc12)c1ccccc1 (stereo not drawn) | -3 | -4 | -10 | x | x | x
COc1ccccc1-c1cccc(-c2nc(C(=O)Nc3nccs3)cc3c2[C@@H](CCO)N(C(=O)CC2CC2)C3)c1 | 10 | x | -13 | x | x | x
COC(=O)C1C=CC(OC2OC(COC(C)=O)C(OC(C)=O)C(OC(C)=O)C2OC(C)=O)n2c(=O)n(-c3ccccc3)c(=O)n21 (stereo not drawn) | 26* | 4 | -14 | x | 18 | 72*
O=C(Nc1ccc(Cl)cc1)/C(=C/c1cccc(O)c1)c1nc2ccccc2s1 | 30* | 0 | 4 | -2 | 86* | 61*
Cc1cccc(NC(=S)N(CCCN2CCOCC2)Cc2cn(C)c3ccccc23)c1 | 23* | 1 | 3 | -1 | 1 | -2
CSc1nc2ccccc2cc1/C=C(\C#N)c1ccccc1 | -11 | 1 | -6 | -4 | x | x
CC(CCc1ccco1)NC(=O)CCc1nnc2ccc(NCc3ccccc3Cl)nn12 (stereo not drawn) | 43* | 8 | -4 | x | 40* | x
O=C1S/C(=C/c2ccc(N3CCOCC3)o2)C(=O)N1Cc1ccc(F)cc1 | 12 | 6 | 1 | 10 | x | x
CCc1nc2ccc(C(=O)Nc3ccc(OC)c(OC)c3)cn2c1N(CCC(C)C)CCN(C)C | -5 | x | 1 | x | x | x
CC(C)(C)NC(=O)C(c1ccccc1)n1c(=O)c(-c2ccco2)nc2ccccc21 (stereo not drawn) | 75* | x | -6 | x | 77* | 26*
COc1cccc(C(=O)N2CCC[C@@H]2C(=O)N2CCC[C@H]2C(=O)NCc2ccncc2)c1 | 0 | x | 1 | x | x | x
COCCNC(=O)C1(C)CCN(C(=O)C2(c3ccc(Cl)cc3)CCCC2)C1 (stereo not drawn) | 8 | x | -4 | x | x | x
CC(c1ccccc1)n1c(SCC(=O)Nc2ccccc2)n[nH]c1=O (stereo not drawn) | 1 | -6 | 0 | x | x | x
CCC(=O)NC1=C(Cl)C(=O)C(NC(=O)CC)=C(Cl)C1=O | 45* | 11 | 23* | x | 101* | 103*
CN(C)c1ccc(/C=C/c2c([N+](=O)[O-])c(=O)n(C)c(=O)n2C)cc1 | -1 | -1 | -1 | x | x | x
COc1cc(CNC(=O)c2cc(-c3cc(F)ccc3OCC3CCCO3)n[nH]2)cc(OC)c1 (stereo not drawn) | -6 | x | -9 | x | x | x
COc1ccc(S(=O)(=O)N(C)C[C@H]2OCc3cn(nn3)CCCC(=O)N([C@@H](C)CO)C[C@@H]2C)cc1 | 2 | x | -4 | x | x | x
Cc1cccc2sc(N(CCCN(C)C)C(=O)CN3C(=O)c4ccccc4C3=O)nc12 | 18 | -1 | 7 | 7 | x | x
O=C(OCC(=O)N1N=C(c2ccc(Cl)cc2)CC1c1ccco1)c1cccnc1 (stereo not drawn) | 49* | -11 | -2 | x | 29* | 26*
NS(=O)(=O)c1ccc(CNC(=O)c2ccc3c(=O)n4c(nc3c2)CCC4)cc1 | 11 | 7 | -11 | x | x | x
COc1ccccc1C1C=C(c2ccc(Cl)cc2)Nc2nc(NS(C)(=O)=O)nn21 (stereo not drawn) | x | x | x | 5 | x | x
CN(C)CCOc1ccc(-c2c(-c3ccsc3)sc3ccccc23)cc1 | 29* | -3 | 11 | x | 12 | -2
COC(=O)C(CC(=O)c1ccc(Br)cc1)n1nc(C)cc1C (stereo not drawn) | 37* | -8 | -1 | x | 11 | 52*
CCN1C(=O)[C@@H]2[C@@H]3CN(S(=O)(=O)c4ccc(C)cc4)[C@@H](c4ccccc4)[C@@H]3C(=O)C[C@@H]2C1=O | -2 | x | 12 | x | x | x
O=C(/C=C/c1ccncc1)c1ccc2c(c1)OCCO2 | 60* | 7 | 7 | 15 | 78* | 74*
SMILES | ABHD5-PLIN5 inh | TLR9-MyD88 inh | NOD2 RIPK2 PPI | TLR4-MyD88 BLA | ABHD5-PLIN5 conf | HNF4 split-luc
O=c1cc(-c2ccc(O)cc2)oc2c(O)c(O)c(O)c(O)c12 | 34* | -6 | 0 | x | -6 | 14*
CN1OC[C@@H]2CN(Cc3ccccc3)[C@H](c3ccc(-n4ccnc4)cc3)C[C@@H]21 | 10 | x | -7 | x | x | x
Cc1ccc(Sc2c(C)[nH]n(C(C)(C)C)c2=O)cc1 | -6 | 8 | -8 | -5 | x | x
CCOC(CN=c1nc(N(C)C)ss1)OCC | 81* | 0 | 7 | x | 78* | 101*
COc1ccc(/C=C\c2nc(O)c([N+](=O)[O-])c(=O)[nH]2)cc1O | 23* | 4 | -6 | x | 27* | 30*
Cc1ccc(/C=C/C(=O)N2CC(=O)Nc3ccccc32)o1 | 25* | -9 | -4 | -18 | 20 | 30*
C#CC(=O)N(c1cc(OC)ccc1OC)C(C(=O)NC1CCCC1)c1cccs1 (stereo not drawn) | 32* | -8 | -3 | 24 | 45* | 45*
CCOC(=O)C(=CNc1ccc(OC)cc1[N+](=O)[O-])C(=O)OCC | 6 | -5 | -8 | x | x | x
O=C(CCCc1ccccc1)NCCS(=O)(=O)N1CCN(c2ccccc2)CC1 | 9 | 5 | 3 | x | x | x
COc1ccc(NCc2nc3ccccc3n2CCOc2ccccc2)cc1 | 29* | 17 | 5 | -11 | 6 | 2
Oc1ccccc1-c1cc(-c2ccco2)[nH]n1 | 27* | -6 | -6 | -9 | 14 | 14*
COc1ccc(/C=C(/C(=O)c2cccs2)N2C=CC=CC2=C(C#N)C#N)cc1 | 33* | 15 | 0 | -5 | 59* | 81*
CC(C)(C)S(=O)N1Cc2cc(C(=O)N[C@@H]3CCN(Cc4ccccc4)C3)nc(-c3cccc(-c4cc5ccccc5o4)c3)c2[C@@H]1CCO (stereo partly drawn) | 26* | x | -4 | x | 12 | 0
Cc1nc2c(o1)CCc1ccccc1C2N1CCN(C)CC1 (stereo not drawn) | 57*! | -4 | -19 | -6 | 40* | 7
Cc1cccc(CN2C(=O)/C(=C\c3ccc(C(=O)NCCN4CCOCC4)cc3)Sc3ccccc32)c1 | 7 | -3 | 10 | x | x | x
Cc1ccc(C(=O)N(CCCN(C)C)c2nc3ccc(Cl)cc3s2)cc1C | 28* | -10 | 4 | -2 | 22 | 12
O=C(/C=C/c1ccccc1)c1ccc2c(c1)OCO2 | 30* | 6 | -8 | x | 50* | 34*
CN(C)c1ccc(-c2ccnc3c2CC(C)(C(=O)Nc2ccc(Cl)c(C(F)(F)F)c2)O3)cc1 (stereo not drawn) | -3 | x | 0 | x | x | x
O=C1c2ccccc2NC(c2ccc(-c3ccc(F)cc3)o2)N1O (stereo not drawn) | 38* | -7 | -10 | x | 14 | 13*
Cc1ccc2sc(N(CCCN(C)C)C(=O)c3ccc(Br)s3)nc2c1C | 27* | 4 | -7 | 14 | 16 | 3
COCCN(C(=O)CSc1ccc2c(c1)OCCO2)c1c(N)n(CC(C)C)c(=O)[nH]c1=O | -7 | -14 | -6 | x | x | x
Cc1cccc(C)c1NC(=O)C(c1ccccc1F)n1c(=O)c(-c2ccccc2)nc2ccccc21 (stereo not drawn) | 3 | x | -22 | x | x | x
CCO[C@@H]1OC(C(=O)NCc2ccccc2)=C[C@H](c2ccc(C(F)(F)F)cc2)[C@H]1CCCO | 3 | -3 | 3 | -6 | x | x
Cc1ccc2c(c1)/C(=C/c1ccccc1F)C(=O)N2 | 31* | 4 | -5 | x | 44* | 39*
CC(=O)OCCCNc1cc(SCc2ccco2)c2nonc2c1[N+](=O)[O-] | 3 | -1 | -20 | 7 | x | x
CCNc1nnc(SCC(=O)N2c3ccccc3NC(=O)CC2C)s1 (stereo not drawn) | 4 | -10 | 0 | x | x | x
